According to PubChem BioAssay (NCATS):
“And” between values parts separate entries of the source, which are not always exact repeats. Equal values may be shown once. Records with an inconclusive call do not appear. Some structures have more than one record in an assay (separate samples or runs), and their calls can disagree. The source made the active and inactive calls. Unless noted, calls follow the shape of the dose curve; as a rule, active = well fitted curve in the direction sought with a large enough effect; inconclusive = small, poorly fitted or top-dose-only effect, or another doubt; inactive = no such curve, though single readings can be large; an effect the other way counts as inactive or inconclusive.

What was measured:
[1] = Validation screen for inhibitors of Lassa infection (AID 463096; calls by dose curve; also: potency is read from the fitted curve at half-maximal effect)
[2] = Validation screen for small molecules that induce DNA re-replication in MCF 10A normal breast cells (AID 463097); also: nearly all actives have a fitted effect of over 60% in size; also: potency is read from the fitted curve at half-maximal effect
Method in brief: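 MCF 10A cells exposed to compound 48 hr at 37 C, 5% CO2, then Hoechst-stained 40 min. Laser-scanning imaging of nuclear DNA content (405 nm ex, 500-530 nm em); re-replication scored as rise in nuclei with elevated fluorescence intensity.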

[3] = molecular target: M-phase phosphoprotein 8 (Homo sapiens) (UniProt Q99549); assay: qHTS Validation Assay for Inhibitors for MPP8 Chromodomain Interactions with Methylated Histone Tails (AID 488949); also: nearly all actives have a fitted effect of over 55% in size; also: potency is read from the fitted curve at half-maximal effect
Method in brief: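 MPP8 (50 nM) was pre-bound to 50 nM biotinylated H3(1-18)K9me3 peptide in PBS pH 7.4 with 0.01% Tween-20. Compounds were then added for 30 min at room temperature, and complex disruption was read by AlphaScreen with streptavidin donor and nickel-chelate acceptor beads.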

[4] = Quantitative high throughput screen for delayed death inhibitors of the malarial parasite plastid, 96 hour incubation (AID 488745); also: nearly all actives have a fitted effect of over 70% in size; also: potency is read from the fitted curve at half-maximal effect
Method in brief: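 P. falciparum carrying an integrated firefly luciferase reporter, grown in erythrocytes (2% hematocrit, 0.1% parasitemia final) in RPMI 1640/0.5% Albumax, was exposed to compound for 96 h (two generations) at 37 C, 5% CO2. Luminescence decrease indicated growth inhibition.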

[5] = Cytometric Cell-Based qHTS for Inhibitors of the mTORC1 Signaling Pathway in MEF (Tsc2-/-, p53-/-) Cells (AID 2660); also: potency is read from the fitted curve at half-maximal effect
Method in brief: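 Tsc2-/-, p53-/- MEFs (empty vector) exposed to compound 24 h at 37 C, fixed, stained with Alexa-488 anti-phospho-rpS6 Ser235/236 and propidium iodide. Acumen laser scanning; phospho-S6/PI ratio thresholded against 7.5 nM rapamycin, reported as % positive cells.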

[6] = High Content Imaging Cell-Based qHTS for Inhibitors of the mTORC1 Signaling Pathway in MEF (Tsc2-/-, p53-/-) Cells (AID 2666);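 also: percent of cells scored positive for phospho-rpS6 Ser235/236 immunostaining by imaging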; also: potency is read from the fitted curve at half-maximal effect
Method in brief: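 Read-out: % positive cells per well, with thresholds from highest- and lowest-signal wells, based on phospho-rpS6 (Ser235/236) intensity normalized to Hoechst nuclear stain. Cells: Tsc2-/-, p53-/- MEFs carrying empty vector; compound 24 hrs, 37 degree Celsius.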

[7] = High Content Imaging Cell-Based qHTS for Inhibitors of the mTORC1 Signaling Pathway in MEF Cells (AID 2667); also: potency is read from the fitted curve at half-maximal effect
Method in brief: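 MEF (Tsc2-/-, p53-/-, WT Tsc2 re-expressed); cpd 24 h, 37 °C; PFA fix; Alexa-488 anti-p-rpS6 Ser235/236, PI, Hoechst; IN Cell imaging; Hoechst/Alexa-488 intensity ratio; % active cells, thresholds set from rapamycin and DMSO wells.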

[8] = molecular target: DNA polymerase III PolC-type (Bacillus subtilis (strain 168)) (UniProt P13267); assay: qHTS Validation Assay for the Inhibitors of DNA Replication in Gram-Positive Bacteria (AID 485295); also: potency is read from the fitted curve at half-maximal effect
Method in brief: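 Reconstituted B. subtilis Pol III holoenzyme (PolC, beta clamp, SSB, primase) preincubated with compound, then M13Gori single-stranded circular template with dNTPs/NTPs added; room temperature reaction. Stopped with EDTA/PicoGreen; dsDNA fluorescence read, EDTA as full-inhibition control.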

[9] = molecular target: Tumor susceptibility gene 101 protein (Homo sapiens) (UniProt Q99816); assay: qHTS Validation Assay for Iinhibitors of HIV-1 Budding by Blocking the Interaction of PTAP/TSG101 (AID 485342; calls by dose curve)
Method in brief: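 Tsg101 binding domain (10 uM) with FITC-labeled PTAP peptide (50 nM) in HEPES pH 7.5 buffer, 20 min at r.t. with compounds. Binding measured by fluorescence polarization.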

[10] = molecular target: Beta-2 adrenergic receptor (Homo sapiens) (UniProt P07550); assay: qHTS validation assay of beta-arrestin-biased ligands of beta2-adrenergic receptor (AID 485366)
Method in brief: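 Tango cells expressing recombinant beta2-AR and beta-arrestin with tTA-driven luciferase, in DMEM with 1% FBS. Compounds were titrated up to 46 microM for 18 hr at 37 degrees C. Luminescence was read 15 min after substrate; curves were fitted and class-assigned.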

[11] = molecular target: ATP-dependent 6-phosphofructokinase (Trypanosoma brucei brucei) (UniProt O15648); assay: qHTS Validation Assay to Find Inhibitors of T. brucei phosphofructokinase (AID 485368); also: potency is read from the fitted curve at half-maximal effect
Method in brief: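 Activity was read as ADP production by luminescence (ADP-Glo) after 45 min at room temperature. The enzyme was 1.25nM PFK in 0.1M TEA pH 8.0 with 0.5 mM F6P, 0.1mM ATP and 5 mM MgCl2. Compounds were titrated up to 57 uM and % activity normalized to no-enzyme and full-enzyme controls.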

[12] = molecular target: Thioredoxin reductase 1, cytoplasmic (Rattus norvegicus) (UniProt O89049); assay: qHTS Assay for Substrates of Mammalian Selenoprotein Thioredoxin Reductase 1 (TrxR1) (AID 488772);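 also: NADPH fluorescence in the first read after selenite addition and not the 8 min delta; series mostly up to about 57 µM; a drop in NADPH fluorescence below the no-compound background marks a TrxR1 substrate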
Method in brief: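 Quantitative HTS in Tris-HCl buffer at pH 7.5 with EDTA and Tween-20, using rat TrxR1, 400 uM NADPH and 400 uM selenite (final). A fall in initial NADPH fluorescence relative to background marked substrate behaviour.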

[13] = molecular target: Thioredoxin reductase 1, cytoplasmic (Rattus norvegicus) (UniProt O89049); assay: qHTS Assay for Inhibitors of Mammalian Selenoprotein Thioredoxin Reductase 1 (TrxR1) (AID 488773); conditions: Potency: inhibition; also: nearly all actives have a fitted effect of over 40% in size; also: potency is read from the fitted curve at half-maximal effect
Method in brief: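 Steps: enzyme (90 nM) plus NADPH (400 uM final), 5 min at ~22 deg C; compound added, 15 min; selenite (400 uM final) added; fluorescence followed for 8 min. Concentration-response curves derived from the normalized delta values.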

[14] = molecular target: Chromobox protein homolog 1 (Homo sapiens) (UniProt P83916); assay: qHTS Validation Assay for Inhibitors of HP1-beta Chromodomain Interactions with Methylated Histone Tails (AID 488953); also: nearly all actives have a fitted effect of over 50% in size; also: potency is read from the fitted curve at half-maximal effect
Method in brief: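 HP1-beta (50 nM) was preincubated 30 min at room temperature with biotinylated H3(1-18)K9me3 peptide (50 nM) in PBS pH 7.4, 0.01% Tween-20, then with compounds 30 min. AlphaScreen signal was read after streptavidin donor/nickel chelate acceptor beads (10 ug/mL final).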

[15] = molecular target: Ubiquitin carboxyl-terminal hydrolase 2 (Homo sapiens) (UniProt O75604); assay: qHTS Validation Assay for Inhibitors of Ubiquitin-specific Protease USP2a Using CHOP2 as the Reporter (AID 463106)
Method in brief: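 USP2 core (10nM final) was preincubated with compound for 30min at RT in 20mM Tris-HCl pH 8.0, 2mM CaCl2, 2mM beta-mercaptoethanol, 0.05% CHAPS. Ub-CHOP2 and reporter substrate (25nM each) were added, and fluorescence (Ex 485/Em 531nm) was read after 60min.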

[16] = qHTS Validation Assay to Find Inhibitors of Chronic Active B-Cell Receptor Signaling (AID 485345; active = well fitted curve in the direction sought with a large enough effect in the main read-out, with a control signal flat, not every such curve was filed as active)
Method in brief: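 TMD8 ABC-DLBCL cells with dox-inducible green luciferase–IκBα fusion and red native luciferase; compounds 46 uM–3 nM, 4 h at 37C with doxycycline in 0.5% FBS IMDM. Green/red ratio normalized to basal and 10 uM MG-132.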

[17] = Cytometry Cell-Based qHTS for Inhibitors of the mTORC1 Signaling Pathway in MEF cells (AID 2668); also: potency is read from the fitted curve at half-maximal effect
Method in brief: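 MEFs (Tsc2-/-, p53-/- stably expressing WT Tsc2) treated 24 h at 37 degree Celsius, fixed, stained with Alexa-488 anti-phospho-rpS6 Ser235/236 and propidium iodide; Acumen laser scanning. Reported as % positive cells, phospho-S6 normalized to PI.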

[18] = molecular target: Flap endonuclease 1 (Homo sapiens) (UniProt P39748); assay: qHTS Validation Assay for the Inhibitors of Human Flap endonuclease 1 (FEN1) (AID 488816)
Method in brief: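 FEN1, dispensed as a 10 nM reagent, was preincubated with pin-transferred compounds for 15 min at room temperature before substrate was added (50 nM final). Plates were read at 0 and 15 min, and a four-parameter Hill equation was fitted to the concentration-response data.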

[19] = Quantitative high throughput screen for delayed death inhibitors of the malarial parasite plastid, 48 hour incubation (AID 488752); also: nearly all actives have a fitted effect of over 65% in size; also: potency is read from the fitted curve at half-maximal effect
Method in brief: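 Erythrocytes infected with P. falciparum carrying an integrated firefly luciferase reporter (2% hematocrit, 0.1% parasitemia final) were exposed to compounds in RPMI 1640/0.5% Albumax for 48 h at 37 C, 5% CO2. Growth inhibition was scored as reduced luminescence.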

Measured: Potency

Chain of Ubiquitin carboxyl-terminal hydrolase 2 (Homo sapiens) (O75604 whole entry, looked up): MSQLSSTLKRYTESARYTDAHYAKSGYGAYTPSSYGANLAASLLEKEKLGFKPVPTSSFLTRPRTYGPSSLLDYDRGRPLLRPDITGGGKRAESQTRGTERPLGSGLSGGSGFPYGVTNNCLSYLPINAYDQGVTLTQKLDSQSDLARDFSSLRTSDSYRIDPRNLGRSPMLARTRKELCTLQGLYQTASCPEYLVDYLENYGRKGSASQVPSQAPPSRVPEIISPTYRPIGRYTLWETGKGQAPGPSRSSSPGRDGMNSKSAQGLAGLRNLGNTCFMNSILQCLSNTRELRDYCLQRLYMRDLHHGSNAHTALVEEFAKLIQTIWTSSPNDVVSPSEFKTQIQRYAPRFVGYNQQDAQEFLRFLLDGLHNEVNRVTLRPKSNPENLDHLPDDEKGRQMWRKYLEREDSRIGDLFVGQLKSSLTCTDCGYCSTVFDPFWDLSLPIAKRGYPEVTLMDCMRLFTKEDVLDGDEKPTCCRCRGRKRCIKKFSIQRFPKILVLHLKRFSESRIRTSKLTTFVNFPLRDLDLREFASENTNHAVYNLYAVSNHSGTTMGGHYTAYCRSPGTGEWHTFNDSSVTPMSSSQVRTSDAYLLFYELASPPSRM
Chain of Tumor susceptibility gene 101 protein (Homo sapiens) (Q99816 whole entry, looked up, the tested form may be a part): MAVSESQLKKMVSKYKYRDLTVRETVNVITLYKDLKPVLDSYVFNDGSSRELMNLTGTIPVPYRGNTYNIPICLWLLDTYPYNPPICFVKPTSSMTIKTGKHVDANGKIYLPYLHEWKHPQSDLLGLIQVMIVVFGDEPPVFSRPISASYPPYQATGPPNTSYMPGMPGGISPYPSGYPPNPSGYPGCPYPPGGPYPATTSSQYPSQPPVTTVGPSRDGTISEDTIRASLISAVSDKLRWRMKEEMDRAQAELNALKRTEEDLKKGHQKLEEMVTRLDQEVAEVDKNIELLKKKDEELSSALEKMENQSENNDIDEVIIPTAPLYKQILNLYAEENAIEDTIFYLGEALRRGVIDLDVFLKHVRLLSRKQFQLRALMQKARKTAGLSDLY
Chain of DNA polymerase III PolC-type (Bacillus subtilis (strain 168)) (P13267 whole entry, looked up): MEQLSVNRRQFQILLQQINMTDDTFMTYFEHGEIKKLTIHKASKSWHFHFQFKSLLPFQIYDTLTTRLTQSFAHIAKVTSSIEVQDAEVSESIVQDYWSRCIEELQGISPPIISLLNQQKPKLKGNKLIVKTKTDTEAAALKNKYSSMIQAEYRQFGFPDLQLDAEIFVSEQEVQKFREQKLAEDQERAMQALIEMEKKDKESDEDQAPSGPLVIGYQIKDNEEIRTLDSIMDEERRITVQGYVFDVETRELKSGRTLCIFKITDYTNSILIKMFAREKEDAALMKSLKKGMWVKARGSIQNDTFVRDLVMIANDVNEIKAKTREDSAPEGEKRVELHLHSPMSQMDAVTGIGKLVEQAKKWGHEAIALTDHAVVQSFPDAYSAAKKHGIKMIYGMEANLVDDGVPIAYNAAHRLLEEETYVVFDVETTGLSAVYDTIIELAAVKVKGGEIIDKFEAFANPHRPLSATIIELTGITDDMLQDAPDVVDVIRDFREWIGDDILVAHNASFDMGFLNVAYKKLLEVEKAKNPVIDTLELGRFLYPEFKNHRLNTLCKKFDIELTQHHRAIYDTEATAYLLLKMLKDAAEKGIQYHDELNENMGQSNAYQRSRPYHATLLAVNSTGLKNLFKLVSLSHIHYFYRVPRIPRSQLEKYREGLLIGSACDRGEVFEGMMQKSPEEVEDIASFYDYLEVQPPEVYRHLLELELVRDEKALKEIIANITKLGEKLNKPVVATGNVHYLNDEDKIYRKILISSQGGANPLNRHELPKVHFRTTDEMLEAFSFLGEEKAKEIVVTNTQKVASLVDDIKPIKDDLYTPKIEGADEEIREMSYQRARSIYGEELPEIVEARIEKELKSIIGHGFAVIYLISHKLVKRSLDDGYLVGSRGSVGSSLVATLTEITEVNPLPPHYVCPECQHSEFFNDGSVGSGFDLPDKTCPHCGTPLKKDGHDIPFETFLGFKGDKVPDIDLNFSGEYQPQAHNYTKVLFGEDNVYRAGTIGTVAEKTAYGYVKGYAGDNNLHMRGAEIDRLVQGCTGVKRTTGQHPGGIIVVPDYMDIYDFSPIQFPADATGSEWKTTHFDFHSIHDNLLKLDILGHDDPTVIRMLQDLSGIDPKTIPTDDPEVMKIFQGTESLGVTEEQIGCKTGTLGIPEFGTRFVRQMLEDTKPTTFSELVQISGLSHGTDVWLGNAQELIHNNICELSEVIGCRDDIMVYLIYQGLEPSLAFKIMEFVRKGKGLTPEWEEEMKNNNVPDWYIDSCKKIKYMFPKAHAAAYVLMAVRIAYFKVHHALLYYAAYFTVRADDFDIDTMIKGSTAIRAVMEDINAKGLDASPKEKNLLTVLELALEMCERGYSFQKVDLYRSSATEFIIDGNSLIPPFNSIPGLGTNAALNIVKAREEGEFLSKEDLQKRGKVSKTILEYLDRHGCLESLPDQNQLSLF
Chain of Flap endonuclease 1 (Homo sapiens) (P39748 whole entry, looked up): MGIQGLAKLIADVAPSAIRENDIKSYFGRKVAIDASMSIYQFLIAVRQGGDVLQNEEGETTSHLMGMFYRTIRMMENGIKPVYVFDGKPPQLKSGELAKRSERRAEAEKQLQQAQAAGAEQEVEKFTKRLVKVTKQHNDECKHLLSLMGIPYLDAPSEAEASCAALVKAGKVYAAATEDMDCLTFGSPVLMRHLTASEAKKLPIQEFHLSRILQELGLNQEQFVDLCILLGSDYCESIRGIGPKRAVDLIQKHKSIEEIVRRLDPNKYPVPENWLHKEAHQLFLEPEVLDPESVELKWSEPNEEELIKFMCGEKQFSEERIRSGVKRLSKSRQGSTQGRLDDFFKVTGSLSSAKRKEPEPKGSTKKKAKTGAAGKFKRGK
Chain of ATP-dependent 6-phosphofructokinase (Trypanosoma brucei brucei) (O15648 whole entry, looked up): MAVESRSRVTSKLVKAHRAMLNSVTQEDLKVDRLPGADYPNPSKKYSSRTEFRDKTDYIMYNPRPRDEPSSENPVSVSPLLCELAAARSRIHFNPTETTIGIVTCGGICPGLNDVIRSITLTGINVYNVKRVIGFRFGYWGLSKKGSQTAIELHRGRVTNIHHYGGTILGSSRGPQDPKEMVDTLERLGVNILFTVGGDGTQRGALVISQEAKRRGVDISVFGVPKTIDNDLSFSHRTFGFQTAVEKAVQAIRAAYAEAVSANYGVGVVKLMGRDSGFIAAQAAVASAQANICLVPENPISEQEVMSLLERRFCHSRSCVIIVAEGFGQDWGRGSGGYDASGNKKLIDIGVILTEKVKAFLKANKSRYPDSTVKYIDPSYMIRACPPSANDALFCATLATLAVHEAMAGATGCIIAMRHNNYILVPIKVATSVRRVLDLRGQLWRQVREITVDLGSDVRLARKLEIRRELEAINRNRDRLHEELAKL
Chain of M-phase phosphoprotein 8 (Homo sapiens) (Q99549 whole entry, looked up): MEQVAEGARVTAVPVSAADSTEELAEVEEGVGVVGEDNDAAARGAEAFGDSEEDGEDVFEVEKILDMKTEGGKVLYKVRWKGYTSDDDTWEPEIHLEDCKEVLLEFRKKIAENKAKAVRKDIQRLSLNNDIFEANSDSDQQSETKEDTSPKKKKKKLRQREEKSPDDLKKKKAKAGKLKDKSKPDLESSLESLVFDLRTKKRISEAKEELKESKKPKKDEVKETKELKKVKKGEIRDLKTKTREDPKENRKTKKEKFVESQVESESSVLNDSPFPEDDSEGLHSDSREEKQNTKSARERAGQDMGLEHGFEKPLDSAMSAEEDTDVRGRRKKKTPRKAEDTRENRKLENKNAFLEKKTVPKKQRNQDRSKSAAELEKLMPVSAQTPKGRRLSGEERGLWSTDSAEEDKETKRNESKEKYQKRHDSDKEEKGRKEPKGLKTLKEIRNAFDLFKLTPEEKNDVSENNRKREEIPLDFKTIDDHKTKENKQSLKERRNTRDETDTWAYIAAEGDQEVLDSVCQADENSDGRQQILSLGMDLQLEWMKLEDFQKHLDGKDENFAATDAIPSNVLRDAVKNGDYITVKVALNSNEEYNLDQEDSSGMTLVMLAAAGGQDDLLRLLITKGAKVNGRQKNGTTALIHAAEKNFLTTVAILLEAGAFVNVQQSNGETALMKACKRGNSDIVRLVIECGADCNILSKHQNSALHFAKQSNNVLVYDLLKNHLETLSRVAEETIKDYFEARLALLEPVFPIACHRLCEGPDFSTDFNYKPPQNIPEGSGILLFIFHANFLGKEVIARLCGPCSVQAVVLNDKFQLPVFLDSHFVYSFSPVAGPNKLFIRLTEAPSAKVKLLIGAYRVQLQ
Chain of Thioredoxin reductase 1, cytoplasmic (Rattus norvegicus) (O89049 whole entry, looked up): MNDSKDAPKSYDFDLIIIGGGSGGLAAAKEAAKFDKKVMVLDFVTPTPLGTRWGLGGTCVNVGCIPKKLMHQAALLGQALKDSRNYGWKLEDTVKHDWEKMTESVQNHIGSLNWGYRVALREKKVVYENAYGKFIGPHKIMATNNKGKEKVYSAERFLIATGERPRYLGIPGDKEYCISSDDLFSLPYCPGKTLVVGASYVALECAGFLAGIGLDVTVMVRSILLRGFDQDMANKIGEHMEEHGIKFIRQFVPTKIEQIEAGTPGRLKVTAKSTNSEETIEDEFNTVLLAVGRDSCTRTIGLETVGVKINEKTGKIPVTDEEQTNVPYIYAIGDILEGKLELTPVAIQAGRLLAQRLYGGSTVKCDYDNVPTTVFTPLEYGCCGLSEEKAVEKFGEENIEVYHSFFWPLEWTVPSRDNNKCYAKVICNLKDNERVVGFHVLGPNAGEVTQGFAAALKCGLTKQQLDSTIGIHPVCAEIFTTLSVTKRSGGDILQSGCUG
Chain of Chromobox protein homolog 1 (Homo sapiens) (P83916 whole entry, looked up): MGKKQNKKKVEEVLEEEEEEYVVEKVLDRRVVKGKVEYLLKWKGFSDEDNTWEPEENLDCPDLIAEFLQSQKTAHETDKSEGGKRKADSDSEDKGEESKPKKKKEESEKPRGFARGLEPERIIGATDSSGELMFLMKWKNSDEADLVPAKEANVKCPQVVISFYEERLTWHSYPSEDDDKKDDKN

CNC(=O)OCC[N+](C)(C)C
inactive: [1] | [2] | [3]

CN1C2CCC1CC(OC(c1ccccc1)c1ccc(Cl)cc1)C2 (centres undefined)
active: [1] 8.91 µM | [4] 0.147 µM

O=P(O)(O)C(Cl)(Cl)P(=O)(O)O
inactive: [1] | [2] | [4] | [3]

COc1ccc2c(c1)c(CCN1CCOCC1)c(C)n2C(=O)c1cccc(Cl)c1Cl
active: [14] 44.7 µM
inactive: [5] | [6] | [7] | [8] | [9] | [10] | [11] | [12] | [13]

CCN(CC)c1ncnc2c1ncn2[C@@H]1O[C@H](COP(=O)(O)OP(=O)(O)C(Br)(Br)P(=O)(O)O)[C@@H](O)[C@H]1O
inactive: [1] | [2] | [4] | [3]

C[N+]1(C)CCC(OC(=O)C(c2ccccc2)c2ccccc2)CC1
inactive: [1] | [2] | [3]
active: [4] 2.08 µM

O=c1c2ccccc2[se]n1-c1ccccc1
inactive: [6] | [7] | [15] | [9] | [10] | [12]
active: [8] 4.74 µM | [11] 1.51 µM | [3] 5.01 µM and 2.99 µM | [14] 25.1 µM

CN1CCc2cc(O)cc3c2[C@H]1Cc1ccc(O)c(O)c1-3
active: [13] 13.4 µM | [14] 1.34 µM
inactive: [8] | [9] | [16] | [10] | [12]

Ic1ccccc1CNC1C2CCN(CC2)C1C(c1ccccc1)c1ccccc1 (centres undefined)
inactive: [15] | [8] | [9] | [10] | [11] | [12] | [18] | [3]
active: [6] 16.5 µM | [7] 6.56 µM | [17] 6.56 µM | [2] 17.8 µM | [14] 44.7 µM

COc1ccc2c(c1)/C(=C/c1cnc[nH]1)C(=O)N2
inactive: [1] | [15] | [8] | [9] | [10] | [11] | [12] | [13] | [14]
active: [5] 10.4 µM | [17] 6.56 µM
44.7 µM (active) and inactive: [3]

c1ccc2c(c1)[I+]c1ccccc1-2
inactive: [15] | [9] | [10] | [11] | [12] | [3] | [14]
active: [6] 3.29 µM | [7] 0.0585 µM | [1] 0.251 µM | [2] 6.31 µM | [4] 0.131 µM | [19] 0.147 µM

CCn1cnc2c(Nc3cccc(Cl)c3)nc(N[C@@H]3CCCC[C@@H]3N)nc21
39.8 µM (active) and inactive: [3]
inactive: [15] | [8] | [9] | [10] | [11] | [12] | [13]
active: [6] 18.5 µM | [2] 3.55 µM | [4] 0.208 µM | [19] 5.86 µM | [14] 39.8 µM

CCCN1CCc2cccc3c2[C@H]1Cc1ccc(O)c(O)c1-3
inactive: [5] | [6] | [7] | [15] | [8] | [9] | [10] | [12]
active: [11] 12 µM | [13] 23.8 µM | [14] 70.8 µM

CN1CC[C@@]2(C)c3cc(O)ccc3N(C)C12 (some centres undefined)
active: [19] 14.7 µM | [14] 0.0095 µM
not listed: [1] | [2] | [4] | [8] | [11] | [13] | [17]
inactive: all other assays above

CCCCCCC(C)(C)c1ccc([C@@H]2C[C@H](O)CC[C@H]2CCCO)c(O)c1
inactive: [7] | [15] | [9] | [16] | [10] | [11] | [13] | [3]
active: [4] 4.65 µM

CC(C)CC(NP(=O)(O)O[C@@H]1O[C@@H](C)[C@H](O)[C@@H](O)[C@H]1O)C(=O)NC(Cc1c[nH]c2ccccc12)C(=O)O (some centres undefined)
inactive: [1] | [2] | [4] | [19] | [3]

NC(N)=Nc1ccc2[nH]c3c(c2c1)C[C@@]1(O)[C@H]2Cc4ccc(O)c5c4[C@@]1(CCN2CC1CC1)[C@H]3O5
active: [1] 0.891 µM | [13] 26.7 µM | [3] 31.6 µM and 2.12 µM | [14] 28.2 µM
inactive: [7] | [17] | [9] | [19] | [12]

CCCn1c(C)c(C(=O)c2ccc3ccccc3c2)c2ccccc21
not listed: [2] | [11] | [13] | [16] | [17] | [19]
inactive: all other assays above

Oc1ccc2c3c1O[C@H]1c4[nH]c5ccccc5c4C[C@@]4(O)C(C2)N(CC2CC2)CCC314 (some centres undefined)
active: [1] 11.2 µM
not listed: [4] | [5] | [7] | [8] | [16] | [17] | [19]
inactive: all other assays above

CC(N)[C@H](O)c1ccc(O)c(O)c1 (some centres undefined)
active: [11] 5.36 µM | [3] 29.9 µM
not listed: [7] | [8] | [13] | [14] | [17] | [18]
inactive: all other assays above

CC1(C(=O)O)C2CCC(O2)C1(C)C(=O)O (centres undefined)
active: [5] 13.1 µM | [6] 18.5 µM | [7] 3.69 µM | [4] 3.29 µM | [19] 5.22 µM | [14] 0.0084 µM
not listed: [1] | [2] | [15] | [16] | [17]
inactive: all other assays above

C=CCN1CC[C@]23c4c5ccc(O)c4O[C@@H]2/C(=N/N=C2\CC[C@@]4(O)C6Cc7ccc(O)c8c7[C@@]4(CCN6CC=C)[C@@H]2O8)CC[C@@]3(O)C1C5
active: [2] 15.8 µM | [4] 2.94 µM
inactive: [15] | [8] | [9] | [16] | [10] | [11] | [12] | [18] | [3]
